Assay in all cases: DAPPL (digital affinity profiling via proximity ligation, sequencing); 10 mM Tris-HCl pH 7.5, 50 mM NaCl, 1 mM DTT, 4% glycerol, room temperature, 30 min; GST-TFs on glutathione beads, 16-mer random dsDNA library, 0.1% formaldehyde crosslink after washing; high values mean tight binding
Details in all cases: protein: recombinant; tags: N-terminal GST; dsDNA, one strand shown

Experiment [1] concerns the target T1, ERF (Homo sapiens, UniProt P50548 1-548).
T1 sequence: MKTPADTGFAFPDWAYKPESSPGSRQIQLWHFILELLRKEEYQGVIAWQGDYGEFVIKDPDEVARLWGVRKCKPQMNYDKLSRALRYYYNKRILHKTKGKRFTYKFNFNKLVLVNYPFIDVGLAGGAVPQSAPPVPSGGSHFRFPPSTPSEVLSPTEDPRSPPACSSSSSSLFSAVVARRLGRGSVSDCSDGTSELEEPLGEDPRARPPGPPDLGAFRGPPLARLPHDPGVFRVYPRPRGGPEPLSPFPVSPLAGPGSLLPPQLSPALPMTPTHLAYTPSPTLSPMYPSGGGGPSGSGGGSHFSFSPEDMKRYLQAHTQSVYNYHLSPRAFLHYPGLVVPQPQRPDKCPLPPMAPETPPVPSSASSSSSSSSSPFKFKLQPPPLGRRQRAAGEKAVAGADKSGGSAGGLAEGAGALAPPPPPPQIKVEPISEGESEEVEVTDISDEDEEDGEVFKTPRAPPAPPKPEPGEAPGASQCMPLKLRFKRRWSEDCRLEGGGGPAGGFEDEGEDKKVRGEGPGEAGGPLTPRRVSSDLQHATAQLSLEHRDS
Summed up:
(§1)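 Yeast served to express human transcription factors as GST fusions, which were then captured on glutathione beads and labelled with DNA barcodes. Pooled with a tag-only sample, they were incubated with 200 nmole of a 16-mer random double-stranded DNA library for 30 min at room temperature in Tris/NaCl/DTT/glycerol buffer, washed, crosslinked with 0.1% formaldehyde, ligated by proximity, amplified by PCR and sequenced. Dividing each hexamer's read frequency for a factor by its frequency for the tag-only sample gives the binding signal.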

For experiment [2], the target named is T2, ETV3L (Homo sapiens, UniProt Q6ZN32 1-361).
T2 sequence: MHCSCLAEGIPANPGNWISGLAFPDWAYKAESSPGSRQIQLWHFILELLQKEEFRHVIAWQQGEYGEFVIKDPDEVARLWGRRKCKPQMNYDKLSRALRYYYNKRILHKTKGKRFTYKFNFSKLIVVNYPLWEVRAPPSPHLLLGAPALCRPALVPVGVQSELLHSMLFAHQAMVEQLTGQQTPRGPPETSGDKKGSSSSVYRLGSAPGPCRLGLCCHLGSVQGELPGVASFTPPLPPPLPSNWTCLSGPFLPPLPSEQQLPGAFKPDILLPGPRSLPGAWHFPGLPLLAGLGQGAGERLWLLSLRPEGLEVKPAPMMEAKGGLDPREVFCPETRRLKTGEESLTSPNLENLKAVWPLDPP
Summed up:
as §1

In experiment [3] the target is T3, ETS2 (Homo sapiens, UniProt P15036 1-469).
T3 sequence: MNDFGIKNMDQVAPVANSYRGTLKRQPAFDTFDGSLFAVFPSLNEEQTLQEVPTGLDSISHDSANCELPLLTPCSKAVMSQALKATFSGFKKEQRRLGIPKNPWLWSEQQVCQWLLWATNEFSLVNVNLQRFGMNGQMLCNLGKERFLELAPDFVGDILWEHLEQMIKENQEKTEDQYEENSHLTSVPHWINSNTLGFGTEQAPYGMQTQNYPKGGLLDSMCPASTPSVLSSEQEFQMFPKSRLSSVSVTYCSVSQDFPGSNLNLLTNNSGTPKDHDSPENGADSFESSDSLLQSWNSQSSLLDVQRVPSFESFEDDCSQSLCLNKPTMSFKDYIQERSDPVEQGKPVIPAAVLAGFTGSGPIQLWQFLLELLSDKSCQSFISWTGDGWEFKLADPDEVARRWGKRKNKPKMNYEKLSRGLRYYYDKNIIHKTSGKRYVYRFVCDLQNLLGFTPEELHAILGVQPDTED
In short, it runs like this:
as §1

The target in experiment [4] is T4, SPDEF (Homo sapiens, UniProt O95238 1-335).
T4 sequence: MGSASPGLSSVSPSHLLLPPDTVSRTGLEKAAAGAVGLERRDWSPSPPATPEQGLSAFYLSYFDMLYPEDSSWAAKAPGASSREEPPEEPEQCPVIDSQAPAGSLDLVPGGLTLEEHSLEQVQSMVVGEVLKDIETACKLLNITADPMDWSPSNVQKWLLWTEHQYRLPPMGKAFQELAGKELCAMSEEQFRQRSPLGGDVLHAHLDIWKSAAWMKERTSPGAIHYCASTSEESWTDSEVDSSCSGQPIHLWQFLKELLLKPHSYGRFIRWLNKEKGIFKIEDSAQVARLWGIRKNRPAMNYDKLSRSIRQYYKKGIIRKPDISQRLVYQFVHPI
In short, it runs like this:
as §1

The target in experiment [5] is T5, ETV7 (Homo sapiens, UniProt Q9Y603 1-341).
T5 sequence: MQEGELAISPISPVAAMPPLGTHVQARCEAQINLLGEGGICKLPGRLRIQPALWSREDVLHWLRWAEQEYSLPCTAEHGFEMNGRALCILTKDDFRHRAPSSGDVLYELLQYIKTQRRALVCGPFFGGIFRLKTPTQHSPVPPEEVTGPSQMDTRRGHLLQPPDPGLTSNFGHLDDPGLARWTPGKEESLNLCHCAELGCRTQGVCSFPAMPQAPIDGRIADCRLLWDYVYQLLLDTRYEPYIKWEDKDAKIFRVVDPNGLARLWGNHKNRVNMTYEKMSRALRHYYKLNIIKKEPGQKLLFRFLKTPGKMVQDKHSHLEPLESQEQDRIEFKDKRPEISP
In short, it runs like this: as §1

The target of experiment [6] is T6, ELF5 (Homo sapiens, UniProt Q9UKW6-2 1-255).
T6 sequence: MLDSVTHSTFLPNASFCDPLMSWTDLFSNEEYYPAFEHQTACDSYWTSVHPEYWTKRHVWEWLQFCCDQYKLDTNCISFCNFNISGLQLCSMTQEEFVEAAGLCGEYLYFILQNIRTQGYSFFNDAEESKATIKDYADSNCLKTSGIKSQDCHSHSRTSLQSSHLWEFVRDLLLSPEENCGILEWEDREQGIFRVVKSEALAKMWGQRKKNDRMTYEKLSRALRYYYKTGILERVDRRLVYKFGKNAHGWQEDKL
Summed up:
as §1

Experiment [7] has as its target T7, ETV3 (Homo sapiens, UniProt P41162-2 1-143).
T7 sequence: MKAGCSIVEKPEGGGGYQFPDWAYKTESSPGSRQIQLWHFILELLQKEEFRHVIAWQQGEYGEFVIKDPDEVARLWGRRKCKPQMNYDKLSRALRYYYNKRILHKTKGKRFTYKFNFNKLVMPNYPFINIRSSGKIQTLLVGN
In short, it runs like this:
as §1

Experiment [8] has as its target ETV6 (Homo sapiens, UniProt P41212 1-452). Summed up:
as §1

Chain of ETV6 (P41212 whole entry): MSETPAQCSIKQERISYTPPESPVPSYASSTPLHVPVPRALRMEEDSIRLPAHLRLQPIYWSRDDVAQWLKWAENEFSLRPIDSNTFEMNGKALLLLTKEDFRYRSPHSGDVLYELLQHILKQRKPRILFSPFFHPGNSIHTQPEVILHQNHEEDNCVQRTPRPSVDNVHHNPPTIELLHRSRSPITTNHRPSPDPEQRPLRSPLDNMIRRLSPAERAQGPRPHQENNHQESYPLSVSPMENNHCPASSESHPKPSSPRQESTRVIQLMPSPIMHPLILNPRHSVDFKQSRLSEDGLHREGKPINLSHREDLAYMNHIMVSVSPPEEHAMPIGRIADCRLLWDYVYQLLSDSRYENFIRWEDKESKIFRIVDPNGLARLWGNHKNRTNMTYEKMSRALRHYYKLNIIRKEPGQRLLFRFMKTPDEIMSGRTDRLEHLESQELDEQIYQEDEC

Consider GATATT, for which the binding signal was 1.05 fold enrichment (6-mer frequency, TF over GST control) in experiment [1]; 1.12 fold enrichment (6-mer frequency, TF over GST control) in experiment [2]; 1.13 fold enrichment (6-mer frequency, TF over GST control) in experiment [3]; 1.26 fold enrichment (6-mer frequency, TF over GST control) in experiment [4]; 1.14 fold enrichment (6-mer frequency, TF over GST control) in experiment [5]; 1.25 fold enrichment (6-mer frequency, TF over GST control) in experiment [6]. Further, the binding signal in experiment [7] is 1.14 fold enrichment (6-mer frequency, TF over GST control); in experiment [8], 1.17 fold enrichment (6-mer frequency, TF over GST control).
For the sequence TTGAGC, the binding signal in experiment [1] was 1.04 fold enrichment (6-mer frequency, TF over GST control); in experiment [2] it was 1.06 fold enrichment (6-mer frequency, TF over GST control); in experiment [3], 1.03 fold enrichment (6-mer frequency, TF over GST control); in experiment [4], 1.02 fold enrichment (6-mer frequency, TF over GST control); in experiment [5], 1.1 fold enrichment (6-mer frequency, TF over GST control); in experiment [6], 1 fold enrichment (6-mer frequency, TF over GST control). In addition, the binding signal in experiment [7] was 1 fold enrichment (6-mer frequency, TF over GST control); in experiment [8], 1.08 fold enrichment (6-mer frequency, TF over GST control).
On to CTGGAC, for which the binding signal in experiment [1] is 1.03 fold enrichment (6-mer frequency, TF over GST control); in experiment [2], 1.22 fold enrichment (6-mer frequency, TF over GST control); in experiment [3], 1.07 fold enrichment (6-mer frequency, TF over GST control); in experiment [4] it was 1.12 fold enrichment (6-mer frequency, TF over GST control); in experiment [5] it was 1.09 fold enrichment (6-mer frequency, TF over GST control); in experiment [6] it was 1.16 fold enrichment (6-mer frequency, TF over GST control). Also, the binding signal is 1.06 fold enrichment (6-mer frequency, TF over GST control) in experiment [7] and 1.09 fold enrichment (6-mer frequency, TF over GST control) in experiment [8].
On to TCTCGC, for which the binding signal in experiment [1] is 1.75 fold enrichment (6-mer frequency, TF over GST control); in experiment [2], 1.81 fold enrichment (6-mer frequency, TF over GST control); in experiment [3] it was 1.91 fold enrichment (6-mer frequency, TF over GST control); in experiment [4] it was 1.63 fold enrichment (6-mer frequency, TF over GST control); in experiment [5] it was 1.68 fold enrichment (6-mer frequency, TF over GST control); in experiment [6] it was 1.71 fold enrichment (6-mer frequency, TF over GST control). Also, the binding signal in experiment [7] is 1.79 fold enrichment (6-mer frequency, TF over GST control); in experiment [8], 1.62 fold enrichment (6-mer frequency, TF over GST control).
On to GGTTTG, for which the binding signal in experiment [1] was 1.26 fold enrichment (6-mer frequency, TF over GST control); in experiment [2], 1.16 fold enrichment (6-mer frequency, TF over GST control); in experiment [3], 1.15 fold enrichment (6-mer frequency, TF over GST control); in experiment [4] it was 1.06 fold enrichment (6-mer frequency, TF over GST control); in experiment [5], 1.11 fold enrichment (6-mer frequency, TF over GST control); in experiment [6], 1.16 fold enrichment (6-mer frequency, TF over GST control). In addition, the binding signal in experiment [7] is 1.25 fold enrichment (6-mer frequency, TF over GST control); in experiment [8], 1.17 fold enrichment (6-mer frequency, TF over GST control).
As for CGCGTC, the binding signal in experiment [1] was 1.37 fold enrichment (6-mer frequency, TF over GST control); in experiment [2], 1.26 fold enrichment (6-mer frequency, TF over GST control); in experiment [3], 1.24 fold enrichment (6-mer frequency, TF over GST control); in experiment [4] it was 1.31 fold enrichment (6-mer frequency, TF over GST control); in experiment [5] it was 1.25 fold enrichment (6-mer frequency, TF over GST control); in experiment [6], 1.34 fold enrichment (6-mer frequency, TF over GST control). Besides, the binding signal in experiment [7] is 1.23 fold enrichment (6-mer frequency, TF over GST control); in experiment [8], 1.29 fold enrichment (6-mer frequency, TF over GST control).
Turning to TAATGT, the binding signal is 1.06 fold enrichment (6-mer frequency, TF over GST control) in experiment [1]; 1.11 fold enrichment (6-mer frequency, TF over GST control) in experiment [2]; 1.09 fold enrichment (6-mer frequency, TF over GST control) in experiment [3]; 1.12 fold enrichment (6-mer frequency, TF over GST control) in experiment [4]; 1.19 fold enrichment (6-mer frequency, TF over GST control) in experiment [5]; 1.07 fold enrichment (6-mer frequency, TF over GST control) in experiment [6]. The binding signal is 1.05 fold enrichment (6-mer frequency, TF over GST control) in experiment [7] and 1.09 fold enrichment (6-mer frequency, TF over GST control) in experiment [8].
On to ACATTC, for which the binding signal in experiment [1] is 1.42 fold enrichment (6-mer frequency, TF over GST control); in experiment [2], 1.3 fold enrichment (6-mer frequency, TF over GST control); in experiment [3] it was 1.3 fold enrichment (6-mer frequency, TF over GST control); in experiment [4] it was 1.27 fold enrichment (6-mer frequency, TF over GST control); in experiment [5], 1.31 fold enrichment (6-mer frequency, TF over GST control); in experiment [6], 1.36 fold enrichment (6-mer frequency, TF over GST control). The binding signal in experiment [7] was 1.31 fold enrichment (6-mer frequency, TF over GST control); in experiment [8], 1.4 fold enrichment (6-mer frequency, TF over GST control).

(Values after paper PMC7862700, “An all-to-all approach to the identification of sequence-specific readers for epigenetic DNA modifications on cytosine”.)
